# Test results taken from PMC7862700, “An all-to-all approach to the identification of sequence-specific readers for epigenetic DNA modifications on cytosine”.
# Legend:
# Test in all cases: DAPPL (digital affinity profiling via proximity ligation, sequencing); 10 mM Tris-HCl pH 7.5, 50 mM NaCl, 1 mM DTT, 4% glycerol, room temperature, 30 min; GST-TFs on glutathione beads, 16-mer random dsDNA library, 0.1% formaldehyde crosslink after washing; high values mean tight binding
# FLI1 = molecular target: T1, FLI1 (Homo sapiens, UniProt Q01543 1-452); details: protein: recombinant; tags: N-terminal GST; dsDNA, one strand shown
# T1 sequence: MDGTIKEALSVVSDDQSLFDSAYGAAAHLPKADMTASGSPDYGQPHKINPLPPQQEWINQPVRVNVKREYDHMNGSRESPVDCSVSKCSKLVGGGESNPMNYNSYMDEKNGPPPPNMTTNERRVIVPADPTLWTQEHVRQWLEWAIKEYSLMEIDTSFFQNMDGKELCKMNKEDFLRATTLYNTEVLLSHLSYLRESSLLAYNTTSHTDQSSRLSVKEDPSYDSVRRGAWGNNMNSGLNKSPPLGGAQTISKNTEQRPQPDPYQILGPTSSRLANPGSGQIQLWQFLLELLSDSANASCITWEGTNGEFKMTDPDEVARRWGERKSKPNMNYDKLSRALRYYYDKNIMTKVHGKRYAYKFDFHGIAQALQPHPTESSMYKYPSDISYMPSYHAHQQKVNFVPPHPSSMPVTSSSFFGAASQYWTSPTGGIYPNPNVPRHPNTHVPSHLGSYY
# How it was run: (§1)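 Human transcription factors were made in yeast as GST fusions, captured on glutathione beads and barcoded with DNA. With a tag-only sample included, the pool was incubated with 200 nmole of a random double-stranded 16-mer DNA library in Tris/NaCl/DTT/glycerol buffer at room temperature for 30 min, then crosslinked with 0.1% formaldehyde after washing, ligated by proximity, amplified and sequenced. For binding signal, each hexamer's read frequency for a factor is divided by its frequency for the tag-only sample.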
# ELK1 = molecular target: T2, ELK1 (Homo sapiens, UniProt P19419 1-428); details: protein: recombinant; tags: N-terminal GST; dsDNA, one strand shown
# T2 sequence: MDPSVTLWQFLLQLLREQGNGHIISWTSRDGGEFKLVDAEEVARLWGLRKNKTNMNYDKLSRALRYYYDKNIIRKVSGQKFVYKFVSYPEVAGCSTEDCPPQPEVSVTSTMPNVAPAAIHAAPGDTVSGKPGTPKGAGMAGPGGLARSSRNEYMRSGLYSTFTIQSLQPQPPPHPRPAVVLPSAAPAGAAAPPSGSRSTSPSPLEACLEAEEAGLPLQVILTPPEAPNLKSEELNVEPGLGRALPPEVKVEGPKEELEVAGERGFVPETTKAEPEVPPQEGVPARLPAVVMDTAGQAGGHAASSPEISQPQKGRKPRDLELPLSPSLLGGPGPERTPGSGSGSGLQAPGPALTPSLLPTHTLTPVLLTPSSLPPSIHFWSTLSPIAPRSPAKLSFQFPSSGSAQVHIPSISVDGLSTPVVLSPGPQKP
# How it was run: as §1
# GABPA = molecular target: T3, GABPA (Homo sapiens, UniProt Q06546 1-454); details: protein: recombinant; tags: N-terminal GST; dsDNA, one strand shown
# T3 sequence: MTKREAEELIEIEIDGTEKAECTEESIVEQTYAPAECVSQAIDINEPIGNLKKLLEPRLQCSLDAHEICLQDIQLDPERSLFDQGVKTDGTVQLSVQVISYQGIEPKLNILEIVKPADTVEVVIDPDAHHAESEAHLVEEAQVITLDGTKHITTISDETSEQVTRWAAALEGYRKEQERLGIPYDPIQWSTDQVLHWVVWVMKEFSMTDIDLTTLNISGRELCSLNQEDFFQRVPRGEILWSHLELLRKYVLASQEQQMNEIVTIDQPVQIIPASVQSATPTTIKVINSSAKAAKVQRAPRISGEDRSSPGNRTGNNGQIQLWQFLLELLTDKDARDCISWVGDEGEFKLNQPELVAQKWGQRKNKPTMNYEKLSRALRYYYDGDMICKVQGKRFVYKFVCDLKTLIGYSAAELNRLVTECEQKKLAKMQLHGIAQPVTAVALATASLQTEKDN
# How it was run: as §1
# ERG = molecular target: T4, ERG (Homo sapiens, UniProt P11308 1-479); details: protein: recombinant; tags: N-terminal GST; dsDNA, one strand shown
# T4 sequence: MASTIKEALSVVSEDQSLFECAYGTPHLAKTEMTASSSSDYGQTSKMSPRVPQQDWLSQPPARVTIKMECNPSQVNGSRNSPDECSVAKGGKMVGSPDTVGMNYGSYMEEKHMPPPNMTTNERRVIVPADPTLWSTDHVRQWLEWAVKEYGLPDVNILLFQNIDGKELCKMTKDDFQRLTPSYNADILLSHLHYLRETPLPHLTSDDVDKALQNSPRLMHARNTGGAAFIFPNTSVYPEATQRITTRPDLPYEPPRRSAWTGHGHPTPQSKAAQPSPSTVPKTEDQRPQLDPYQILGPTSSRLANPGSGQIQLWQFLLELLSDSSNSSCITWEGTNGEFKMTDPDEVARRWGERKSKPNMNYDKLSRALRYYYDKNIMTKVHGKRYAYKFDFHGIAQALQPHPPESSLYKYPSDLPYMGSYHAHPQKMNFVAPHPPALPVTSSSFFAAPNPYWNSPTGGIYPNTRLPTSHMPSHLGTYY
# How it was run: as §1
# ELF1 = ELF1 (Homo sapiens, UniProt P32519 1-619); details: protein: recombinant; tags: N-terminal GST; dsDNA, one strand shown
# ELF1, sequence (P32519 whole entry): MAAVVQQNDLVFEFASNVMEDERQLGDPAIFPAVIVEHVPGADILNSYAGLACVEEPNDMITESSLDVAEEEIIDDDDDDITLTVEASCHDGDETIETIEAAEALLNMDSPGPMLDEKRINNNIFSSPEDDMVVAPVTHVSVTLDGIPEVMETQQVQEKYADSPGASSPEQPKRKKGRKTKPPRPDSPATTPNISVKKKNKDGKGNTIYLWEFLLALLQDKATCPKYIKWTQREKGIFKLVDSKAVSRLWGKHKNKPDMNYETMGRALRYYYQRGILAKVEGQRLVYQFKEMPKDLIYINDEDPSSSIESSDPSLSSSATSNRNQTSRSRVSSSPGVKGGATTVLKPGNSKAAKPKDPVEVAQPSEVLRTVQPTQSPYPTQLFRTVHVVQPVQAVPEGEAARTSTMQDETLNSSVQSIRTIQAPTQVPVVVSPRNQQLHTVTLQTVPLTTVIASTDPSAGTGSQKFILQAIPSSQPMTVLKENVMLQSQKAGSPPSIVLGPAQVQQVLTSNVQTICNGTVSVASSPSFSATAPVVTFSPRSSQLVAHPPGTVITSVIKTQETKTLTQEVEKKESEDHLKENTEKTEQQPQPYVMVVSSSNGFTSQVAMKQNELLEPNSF
# How it was run: as §1
# EHF = molecular target: T5, EHF (Homo sapiens, UniProt Q9NZC4 1-300); details: protein: recombinant; tags: N-terminal GST; dsDNA, one strand shown
# T5 sequence: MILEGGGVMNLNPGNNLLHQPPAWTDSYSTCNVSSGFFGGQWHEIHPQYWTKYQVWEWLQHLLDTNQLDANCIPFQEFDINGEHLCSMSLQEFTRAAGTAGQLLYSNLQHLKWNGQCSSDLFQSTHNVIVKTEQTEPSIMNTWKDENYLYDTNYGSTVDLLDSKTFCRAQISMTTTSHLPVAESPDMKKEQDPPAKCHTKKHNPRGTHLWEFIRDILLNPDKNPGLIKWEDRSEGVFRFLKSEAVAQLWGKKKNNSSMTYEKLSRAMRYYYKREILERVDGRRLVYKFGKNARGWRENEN
# How it was run: as §1
# SPI1 = SPI1 (Homo sapiens, UniProt P17947 1-270); details: protein: recombinant; tags: N-terminal GST; dsDNA, one strand shown
# How it was run: as §1
# SPIB = SPIB (Homo sapiens, UniProt Q01892 1-262); details: protein: recombinant; tags: N-terminal GST; dsDNA, one strand shown
# SPIB, sequence (Q01892 whole entry): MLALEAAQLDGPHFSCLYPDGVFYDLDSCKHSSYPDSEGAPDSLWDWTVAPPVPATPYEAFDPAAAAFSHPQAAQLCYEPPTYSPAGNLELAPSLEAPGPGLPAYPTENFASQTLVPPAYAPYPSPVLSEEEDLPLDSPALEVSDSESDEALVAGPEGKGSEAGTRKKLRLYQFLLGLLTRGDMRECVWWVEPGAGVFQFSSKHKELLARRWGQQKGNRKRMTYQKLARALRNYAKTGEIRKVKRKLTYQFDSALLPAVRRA
# How it was run: as §1
# ELK3 = molecular target: T6, ELK3 (Homo sapiens, UniProt P41970 1-407); details: protein: recombinant; tags: N-terminal GST; dsDNA, one strand shown
# T6 sequence: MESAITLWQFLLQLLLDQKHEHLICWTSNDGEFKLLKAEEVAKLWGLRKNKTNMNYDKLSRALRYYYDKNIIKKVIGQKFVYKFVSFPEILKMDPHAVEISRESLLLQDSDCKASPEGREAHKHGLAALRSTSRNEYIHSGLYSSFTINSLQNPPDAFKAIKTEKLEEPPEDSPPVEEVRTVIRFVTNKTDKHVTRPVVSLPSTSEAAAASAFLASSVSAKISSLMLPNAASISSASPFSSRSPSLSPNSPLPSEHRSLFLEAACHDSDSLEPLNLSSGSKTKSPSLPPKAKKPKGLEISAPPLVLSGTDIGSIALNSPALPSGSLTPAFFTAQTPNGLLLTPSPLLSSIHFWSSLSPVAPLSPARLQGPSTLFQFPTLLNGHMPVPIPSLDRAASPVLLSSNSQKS
# How it was run: as §1
# FEV = molecular target: T7, FEV (Homo sapiens, UniProt Q99581 1-238); details: protein: recombinant; tags: N-terminal GST; dsDNA, one strand shown
# T7 sequence: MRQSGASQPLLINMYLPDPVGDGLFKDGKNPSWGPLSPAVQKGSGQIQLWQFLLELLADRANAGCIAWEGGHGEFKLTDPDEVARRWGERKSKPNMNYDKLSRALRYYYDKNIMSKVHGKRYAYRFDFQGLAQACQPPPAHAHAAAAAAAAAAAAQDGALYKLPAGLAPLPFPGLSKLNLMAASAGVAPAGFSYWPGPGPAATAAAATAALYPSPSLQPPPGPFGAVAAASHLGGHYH
# How it was run: as §1
# ETV5 = ETV5 (Homo sapiens, UniProt P41161 1-510); details: protein: recombinant; tags: N-terminal GST; dsDNA, one strand shown
# ETV5, sequence (P41161 whole entry): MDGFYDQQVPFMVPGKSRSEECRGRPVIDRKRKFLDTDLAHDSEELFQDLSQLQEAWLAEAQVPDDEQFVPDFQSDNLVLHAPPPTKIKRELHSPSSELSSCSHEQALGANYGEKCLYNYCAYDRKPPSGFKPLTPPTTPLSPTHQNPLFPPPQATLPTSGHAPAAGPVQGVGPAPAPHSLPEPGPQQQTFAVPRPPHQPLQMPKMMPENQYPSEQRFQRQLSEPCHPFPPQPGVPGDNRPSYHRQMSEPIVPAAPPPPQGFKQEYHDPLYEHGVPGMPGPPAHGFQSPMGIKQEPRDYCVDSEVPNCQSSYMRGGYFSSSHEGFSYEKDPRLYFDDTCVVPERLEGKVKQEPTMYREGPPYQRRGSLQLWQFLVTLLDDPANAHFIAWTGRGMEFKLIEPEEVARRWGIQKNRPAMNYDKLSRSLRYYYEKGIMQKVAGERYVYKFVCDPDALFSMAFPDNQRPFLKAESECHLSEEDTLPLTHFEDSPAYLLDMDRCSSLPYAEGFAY
# How it was run: as §1
# HSF1 = HSF1 (Homo sapiens, UniProt Q00613 1-529); details: protein: recombinant; tags: N-terminal GST; chain copies: 3; dsDNA, one strand shown
# HSF1, sequence (Q00613 whole entry): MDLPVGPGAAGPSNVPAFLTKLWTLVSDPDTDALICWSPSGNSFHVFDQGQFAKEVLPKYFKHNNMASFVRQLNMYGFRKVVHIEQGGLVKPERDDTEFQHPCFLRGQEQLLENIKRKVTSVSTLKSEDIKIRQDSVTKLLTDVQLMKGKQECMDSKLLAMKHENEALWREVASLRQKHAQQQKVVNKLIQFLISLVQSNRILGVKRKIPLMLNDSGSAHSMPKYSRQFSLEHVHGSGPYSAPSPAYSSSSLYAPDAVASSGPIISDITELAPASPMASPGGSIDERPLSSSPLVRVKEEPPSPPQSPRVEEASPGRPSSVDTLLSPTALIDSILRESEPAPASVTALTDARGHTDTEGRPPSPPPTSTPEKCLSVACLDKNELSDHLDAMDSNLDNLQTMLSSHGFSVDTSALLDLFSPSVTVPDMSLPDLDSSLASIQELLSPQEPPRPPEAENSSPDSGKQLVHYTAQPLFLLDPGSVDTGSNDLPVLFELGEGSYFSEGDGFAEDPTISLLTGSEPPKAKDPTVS
# How it was run: as §1
# SPIC = molecular target: T8, SPIC (Homo sapiens, UniProt Q8N5J4 1-248); details: protein: recombinant; tags: N-terminal GST; dsDNA, one strand shown
# T8 sequence: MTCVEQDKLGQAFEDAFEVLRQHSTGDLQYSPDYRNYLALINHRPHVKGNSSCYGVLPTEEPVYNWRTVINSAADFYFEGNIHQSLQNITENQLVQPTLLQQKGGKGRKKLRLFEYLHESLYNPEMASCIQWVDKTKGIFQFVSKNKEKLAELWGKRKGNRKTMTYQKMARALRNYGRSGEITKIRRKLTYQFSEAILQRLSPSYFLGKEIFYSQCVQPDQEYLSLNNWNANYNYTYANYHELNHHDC
# How it was run: as §1
# ELF4 = ELF4 (Homo sapiens, UniProt Q99607 1-663); details: protein: recombinant; tags: N-terminal GST; dsDNA, one strand shown
# ELF4, sequence (Q99607 whole entry): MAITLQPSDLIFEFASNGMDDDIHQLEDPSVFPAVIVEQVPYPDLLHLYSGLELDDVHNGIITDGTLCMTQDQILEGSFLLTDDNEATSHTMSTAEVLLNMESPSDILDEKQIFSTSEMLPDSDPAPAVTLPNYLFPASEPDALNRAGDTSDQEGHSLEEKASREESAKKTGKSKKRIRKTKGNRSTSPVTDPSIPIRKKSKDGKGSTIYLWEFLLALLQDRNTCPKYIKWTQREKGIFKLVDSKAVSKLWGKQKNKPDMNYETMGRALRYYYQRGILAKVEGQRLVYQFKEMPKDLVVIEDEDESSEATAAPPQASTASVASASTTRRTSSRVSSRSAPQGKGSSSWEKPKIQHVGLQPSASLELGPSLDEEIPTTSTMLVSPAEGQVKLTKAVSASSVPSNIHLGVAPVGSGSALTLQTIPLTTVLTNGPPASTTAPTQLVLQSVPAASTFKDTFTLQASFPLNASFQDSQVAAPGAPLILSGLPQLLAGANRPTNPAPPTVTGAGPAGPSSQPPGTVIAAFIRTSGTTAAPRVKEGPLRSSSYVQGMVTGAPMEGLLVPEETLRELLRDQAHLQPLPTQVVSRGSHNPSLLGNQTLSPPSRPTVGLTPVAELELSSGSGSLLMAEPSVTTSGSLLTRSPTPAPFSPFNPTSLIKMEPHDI
# How it was run: as §1
# ELK4 = molecular target: T9, ELK4 (Homo sapiens, UniProt P28324-2 1-405); details: protein: recombinant; tags: N-terminal GST; dsDNA, one strand shown
# T9 sequence: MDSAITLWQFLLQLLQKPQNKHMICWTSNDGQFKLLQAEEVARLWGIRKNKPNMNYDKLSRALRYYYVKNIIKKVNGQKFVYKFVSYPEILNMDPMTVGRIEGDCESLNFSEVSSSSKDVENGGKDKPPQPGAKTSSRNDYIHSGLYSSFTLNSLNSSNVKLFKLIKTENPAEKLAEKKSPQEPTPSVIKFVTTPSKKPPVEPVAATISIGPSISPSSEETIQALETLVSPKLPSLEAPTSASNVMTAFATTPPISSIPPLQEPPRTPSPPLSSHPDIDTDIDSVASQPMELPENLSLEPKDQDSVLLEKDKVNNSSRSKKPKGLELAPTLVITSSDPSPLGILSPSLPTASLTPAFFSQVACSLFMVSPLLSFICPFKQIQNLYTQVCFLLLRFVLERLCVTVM
# How it was run: as §1
# ETV2 = molecular target: T10, ETV2 (Homo sapiens, UniProt O00321 1-342); details: protein: recombinant; tags: N-terminal GST; dsDNA, one strand shown
# T10 sequence: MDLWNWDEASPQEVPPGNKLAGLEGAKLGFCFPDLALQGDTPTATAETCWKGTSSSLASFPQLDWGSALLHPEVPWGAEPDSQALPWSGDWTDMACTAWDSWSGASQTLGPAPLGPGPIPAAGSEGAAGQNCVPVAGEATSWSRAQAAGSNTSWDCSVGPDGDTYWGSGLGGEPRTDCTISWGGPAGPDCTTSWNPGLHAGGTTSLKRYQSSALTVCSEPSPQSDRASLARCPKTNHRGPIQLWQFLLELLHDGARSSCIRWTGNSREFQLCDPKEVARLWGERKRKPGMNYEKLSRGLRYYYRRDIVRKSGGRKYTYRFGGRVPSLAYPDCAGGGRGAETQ
# How it was run: as §1
# ELF3 = molecular target: T11, ELF3 (Homo sapiens, UniProt P78545 1-371); details: protein: recombinant; tags: N-terminal GST; dsDNA, one strand shown
# T11 sequence: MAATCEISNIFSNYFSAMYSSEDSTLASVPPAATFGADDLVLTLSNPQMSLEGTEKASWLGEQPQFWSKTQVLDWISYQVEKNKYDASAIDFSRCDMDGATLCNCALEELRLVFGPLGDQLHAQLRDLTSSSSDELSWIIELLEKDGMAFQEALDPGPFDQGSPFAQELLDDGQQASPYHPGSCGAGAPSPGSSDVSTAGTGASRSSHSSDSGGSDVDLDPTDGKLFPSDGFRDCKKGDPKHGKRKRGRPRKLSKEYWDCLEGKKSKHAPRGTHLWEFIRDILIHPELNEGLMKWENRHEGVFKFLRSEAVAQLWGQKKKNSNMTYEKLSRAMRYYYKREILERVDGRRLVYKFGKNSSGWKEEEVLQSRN
# How it was run: as §1
# CRX = CRX (Homo sapiens, UniProt O43186 1-299); details: protein: recombinant; tags: N-terminal GST; dsDNA, one strand shown
# CRX, sequence (O43186 whole entry): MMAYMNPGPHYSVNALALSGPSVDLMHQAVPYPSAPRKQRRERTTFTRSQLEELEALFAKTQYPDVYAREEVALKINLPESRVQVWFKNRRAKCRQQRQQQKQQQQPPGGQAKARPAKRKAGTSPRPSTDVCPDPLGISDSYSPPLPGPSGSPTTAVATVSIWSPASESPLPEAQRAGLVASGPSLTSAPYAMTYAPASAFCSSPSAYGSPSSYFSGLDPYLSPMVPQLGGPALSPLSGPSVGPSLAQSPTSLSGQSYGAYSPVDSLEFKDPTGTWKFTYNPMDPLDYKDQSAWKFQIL
# How it was run: as §1
# ETV1 = ETV1 (Homo sapiens, UniProt P50549 1-477); details: protein: recombinant; tags: N-terminal GST; dsDNA, one strand shown
# ETV1, sequence (P50549 whole entry): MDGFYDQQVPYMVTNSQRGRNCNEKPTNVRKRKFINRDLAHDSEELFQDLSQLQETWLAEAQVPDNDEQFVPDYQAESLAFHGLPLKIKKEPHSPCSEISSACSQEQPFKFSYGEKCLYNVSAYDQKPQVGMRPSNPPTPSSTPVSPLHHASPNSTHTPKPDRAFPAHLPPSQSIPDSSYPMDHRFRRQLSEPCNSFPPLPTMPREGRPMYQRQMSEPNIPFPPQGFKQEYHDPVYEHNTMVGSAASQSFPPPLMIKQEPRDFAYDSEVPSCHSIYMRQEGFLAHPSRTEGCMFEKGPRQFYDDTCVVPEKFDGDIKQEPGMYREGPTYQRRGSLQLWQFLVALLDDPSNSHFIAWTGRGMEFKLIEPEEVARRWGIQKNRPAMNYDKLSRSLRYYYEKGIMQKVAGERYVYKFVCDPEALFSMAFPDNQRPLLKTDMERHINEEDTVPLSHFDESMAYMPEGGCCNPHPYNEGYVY
# How it was run: as §1
sequence,measurement,setting,value
TTCGTC,binding signal,FLI1,"1.36 fold enrichment (6-mer frequency, TF over GST control)"
same,binding signal,ELK1,"1.33 fold enrichment (6-mer frequency, TF over GST control)"
same,binding signal,GABPA,"1.33 fold enrichment (6-mer frequency, TF over GST control)"
same,binding signal,ERG,"1.23 fold enrichment (6-mer frequency, TF over GST control)"
same,binding signal,ELF1,"1.32 fold enrichment (6-mer frequency, TF over GST control)"
same,binding signal,EHF,"1.27 fold enrichment (6-mer frequency, TF over GST control)"
same,binding signal,SPI1,"1.29 fold enrichment (6-mer frequency, TF over GST control)"
same,binding signal,SPIB,"1.27 fold enrichment (6-mer frequency, TF over GST control)"
same,binding signal,ELK3,"1.22 fold enrichment (6-mer frequency, TF over GST control)"
same,binding signal,FEV,"1.21 fold enrichment (6-mer frequency, TF over GST control)"
same,binding signal,ETV5,"1.33 fold enrichment (6-mer frequency, TF over GST control)"
same,binding signal,HSF1,"1.25 fold enrichment (6-mer frequency, TF over GST control)"
same,binding signal,SPIC,"1.23 fold enrichment (6-mer frequency, TF over GST control)"
same,binding signal,ELF4,"1.29 fold enrichment (6-mer frequency, TF over GST control)"
same,binding signal,ELK4,"1.41 fold enrichment (6-mer frequency, TF over GST control)"
same,binding signal,ETV2,"1.33 fold enrichment (6-mer frequency, TF over GST control)"
same,binding signal,ELF3,"1.39 fold enrichment (6-mer frequency, TF over GST control)"
same,binding signal,CRX,"1.09 fold enrichment (6-mer frequency, TF over GST control)"
same,binding signal,ETV1,"1.26 fold enrichment (6-mer frequency, TF over GST control)"
